PubChem BioAssay (NCI)
About 83,000 compounds went through this panel and 20% of them were active in at least one assay; those are over-represented in the sample as a whole.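 Growth was measured after 48 h exposure to one concentration of compound in 96-well plates. Values under 10 count as active.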 Values without a mark were called inactive. Calls of active or inactive are those of the source.

test system: RPMI-8226 leukemia; assay: NCI-60 one-dose screen, 48 h (100 = growth as untreated, 0 = no growth, -100 = all killed); conditions: 10 µM unless noted

**Q.** With `O=C(N/N=C/c1ccncc1)c1ccc(C(F)(F)F)nc1Nc1cccc(C(F)(F)F)c1` as the compound, how does the growth read?
**A.** -64.1% (active)

**Q.** `COC(=O)[C@]12CC[C@@H](C)[C@H](C)[C@@H]1C1=CC[C@@H]3[C@@]4(C)C(C=O)=C[C@@](C)(COC(C)=O)[C@@H]4C(=O)C[C@@]3(C)[C@]1(C)CC2` was tested. Which growth did it give?
**A.** 26%

**Q.** With `O=C(Nc1ccccc1)Nc1cccc(Oc2nnc(Cl)c3ccccc23)c1` as the compound, how does the growth read?
**A.** 35.1%

**Q.** Which growth does the source give for `N#Cc1c(-c2ccccc2)cc(-c2ccc(Nc3nc(Nc4ccc(F)cc4)nc(Nc4ccc(F)cc4)n3)cc2)nc1N` here?
**A.** 14.9%

**Q.** How did the growth turn out when `CCn1c(C)nc2cc(C(N)=O)ccc21` was run?
**A.** 80.9%

**Q.** With `O=C(/C=C/c1ccco1)c1ccc(Nc2nc(Nc3ccc(F)cc3)nc(Nc3ccc(Cl)cc3)n2)cc1` as the compound, how does the growth read?
**A.** 23.6%

**Q.** How did the growth turn out when `CC/C=C\C[C@H](O)C/C=C1/C(=O)C=C[C@@H]1C/C=C\CCCC(=O)OC` was run?
**A.** -11.5% (active)

**Q.** Which growth does the source give for `N#Cc1c(-c2cccc(Cl)c2)cc(-c2cccc(Cl)c2)[nH]c1=O` here?
**A.** 57.2%

**Q.** Which growth does the source give for `O=C1CC(N2C(=O)/C(=C/C(Cl)=C\c3ccc([N+](=O)[O-])cc3)SC2=S)C(=O)N1c1ccc(O)cc1` (stereo not drawn) here?
**A.** -15.1% (active)

test system: OVCAR-8 ovarian; assay: as above; conditions: 10 µM unless noted

**Q.** For `CC1CC2Oc3ccc(Cl)cc3C(=O)N2O1` (stereo not drawn), which growth is on record?
**A.** 107%

**Q.** `COc1cccc(C(=O)NCCNc2cc(-c3cn(-c4ccccc4)nc3-c3cccc(OC)c3)ccn2)c1` was tested. Which growth did it give?
**A.** 40%

**Q.** With `CN(C)c1ccc(-c2ccc3[nH]c(=O)nc(-c4ccccc4)c3c2)cn1` as the compound, how does the growth read?
**A.** 63.8%

**Q.** `CCN(CC)CCCCCCNc1cc(OC)c(Cl)c2cccnc12` was tested. Which growth did it give?
**A.** 84.9%

**Q.** How did the growth turn out when `NC(=N\N=C/c1ccccc1[N+](=O)[O-])/C(N)=N\N=C/c1ccccc1[N+](=O)[O-]` was run?
**A.** 109%

**Q.** For `C[n+]1cc2cc(C(N)=O)[nH]c3c(=N)c(Cl)c(N)c1c23`, which growth is on record?
**A.** 43.1%

**Q.** For `COc1ccc(C2=Nc3c(N)ncnc3NC(c3ccc4c(c3)OCO4)C2)cc1` (stereo not drawn), which growth is on record?
**A.** 103%

**Q.** How did the growth turn out when `CCN(CC)CCN1C(=O)c2c(c(C)c3c(oc4cc(O)ccc43)c2C)C1=O` was run?
**A.** -62.6% (active)

**Q.** For `O=C(Nc1ccccc1Cl)Oc1ccc(-c2ccccc2)cc1`, which growth is on record?
**A.** 103%

**Q.** How did the growth turn out when `O=C1/C(=C/c2ccc(F)cc2)C=C(c2ccccc2)N1CCc1ccccc1` was run?
**A.** 45.6%

**Q.** With `Cc1cc(Cl)ccc1Nc1nc(C(F)(F)F)ccc1C(=O)N/N=C/c1ccc(N(C)C)cc1` as the compound, how does the growth read?
**A.** 18.7%

**Q.** With `CCN1CCN(c2cc(C)nc(NCc3cc(Nc4ccnc5cc(Cl)ccc45)ccc3F)n2)CC1` as the compound, how does the growth read?
**A.** 69.6%

**Q.** With `CCN(CC)CCN1CC(O)=C(c2nc(-c3ccc(Cl)cc3)cs2)C1=N` as the compound, how does the growth read?
**A.** 44.6%

**Q.** How did the growth turn out when `CC(=O)n1c(-c2ccc(Cl)cc2)nc2c(c1=O)C(c1ccc(Cl)cc1)c1sc3c(Cl)cccc3c1O2` (stereo not drawn) was run?
**A.** -31.5% (active)

**Q.** Which growth does the source give for `CCN(CC)CCn1nc2c3c(cccc3c1=O)-c1ccccc1-2` here?
**A.** 23.3%

**Q.** Which growth does the source give for `Cc1cc(Cl)nc(NCc2cc(Nc3ccnc4cc(Cl)ccc34)ccc2F)n1` here?
**A.** 50.6%

**Q.** Which growth does the source give for `O=C(NCCCNc1cc(-c2cn(-c3ccccc3)nc2-c2cccc(O)c2)ccn1)c1ccccc1` here?
**A.** 27.5%

**Q.** Which growth does the source give for `COc1ccc(-c2cc(-c3cc(OC)ccc3OC)nc(SCC(=O)c3ccccc3)c2C#N)cc1` here?
**A.** 96.6%

**Q.** For `Nc1cc2c3c(cccc3c1)C(=O)N(CCN1CCCC1)C2=O`, which growth is on record?
**A.** 34.4%

**Q.** With `COc1ccc(-c2csc(C3=C(O)CN(CCCN4CCCC4=O)C3=N)n2)cc1OC` as the compound, how does the growth read?
**A.** 94.6%

**Q.** `CCCCn1c(=O)c2c(nc(NCCc3ccc(O)c(O)c3)n2CCC)n(CCCC)c1=O` was tested. Which growth did it give?
**A.** 75.5%

**Q.** How did the growth turn out when `N#C/C(=C/C=C/c1cccc(Cl)c1)S(=O)c1ccccc1` (stereo not drawn) was run?
**A.** -2.48% (active)

**Q.** With `O=C1OC(c2nc3ccccc3s2)=C/C1=C\c1ccc(O)cc1` as the compound, how does the growth read?
**A.** 106%

**Q.** `CC/C=C\CCC/C=C1/C(=O)C=C[C@@H]1C/C=C\CCCC(=O)O` was tested. Which growth did it give?
**A.** 9.28% (active)

**Q.** `CC(=O)C(C)Cc1cc2c(cc1C)C(C)(C)CCC2(C)C` (stereo not drawn) was tested. Which growth did it give?
**A.** 101%

**Q.** `O=[N+]([O-])c1ccc(C2CC(c3ccccc3)=Nc3ccccc3S2)cc1` (stereo not drawn) was tested. Which growth did it give?
**A.** 94.9%

**Q.** For `COc1ccc(-c2nc3c(c(=O)n2C(C)=O)C(c2ccc(Cl)cc2)c2sc4c(Cl)cccc4c2O3)cc1` (stereo not drawn), which growth is on record?
**A.** -23% (active)

**Q.** How did the growth turn out when `FC(F)(F)c1cc(Nc2ccc3cc(OCCCN4CCOCC4)ccc3n2)ccc1Cl` was run?
**A.** 31.3%

**Q.** With `CC(C)CCC[C@@H](C)[C@H]1CC[C@H]2[C@@H](Nc3ccc(O)cc3)CCC[C@]12C` as the compound, how does the growth read?
**A.** 97.6%
